ABCB6 inh 2 – inhibitors of human ABC transporter ABCB6 | hit rate 0.19% among 360,000 | Q9NP58 | fluorescence ratio to DMSO, % at 10 µM | K562-ABCB6 porphyrin accumulation, flow cytometry, 1 h; stronger effect = lower value;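 active = fluorescence ratio to DMSO below 75%, the collection mean minus 3 SD; inconclusive = too few cells collected in the well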;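 note: signal is porphyrin accumulated inside mitochondria; 100% equals median channel fluorescence of DMSO control wells; lower ratio means ABCB6 inhibition with less porphyrin fluorescence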
Target sequence (Q9NP58 whole entry, looked up): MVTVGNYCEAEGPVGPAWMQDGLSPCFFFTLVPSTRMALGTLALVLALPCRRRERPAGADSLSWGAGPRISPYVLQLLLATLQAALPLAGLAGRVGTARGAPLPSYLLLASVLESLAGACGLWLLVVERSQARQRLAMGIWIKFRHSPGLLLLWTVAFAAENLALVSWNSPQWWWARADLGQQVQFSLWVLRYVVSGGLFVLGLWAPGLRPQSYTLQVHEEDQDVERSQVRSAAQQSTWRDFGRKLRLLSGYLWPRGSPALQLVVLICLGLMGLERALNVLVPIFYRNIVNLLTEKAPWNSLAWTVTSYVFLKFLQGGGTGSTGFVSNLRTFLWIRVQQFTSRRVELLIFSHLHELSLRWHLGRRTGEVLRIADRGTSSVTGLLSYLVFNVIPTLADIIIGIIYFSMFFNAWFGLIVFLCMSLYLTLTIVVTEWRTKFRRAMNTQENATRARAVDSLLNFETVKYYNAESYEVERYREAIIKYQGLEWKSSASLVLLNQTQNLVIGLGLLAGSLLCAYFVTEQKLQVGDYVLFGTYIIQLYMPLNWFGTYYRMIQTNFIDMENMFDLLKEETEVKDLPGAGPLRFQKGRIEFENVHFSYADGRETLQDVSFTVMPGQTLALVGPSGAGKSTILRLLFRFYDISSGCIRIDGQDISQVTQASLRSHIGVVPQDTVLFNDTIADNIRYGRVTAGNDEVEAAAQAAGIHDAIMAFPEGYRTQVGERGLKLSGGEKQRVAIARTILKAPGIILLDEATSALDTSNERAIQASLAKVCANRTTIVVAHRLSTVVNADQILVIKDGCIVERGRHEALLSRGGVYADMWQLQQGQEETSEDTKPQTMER
Myeloid diff MLP – promotes myeloid progenitor differentiation. ER-HoxA9 myeloid progenitors, lysozyme-GFP differentiation, flow cytometry. calls only at 10 µM. hit rate 1% among 360,000. AID 624256;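 active = normalized GFP-positive differentiation at or above the plate's own cutoff, the solvent-only control mean plus 3 SD; inconclusive = no clear call, values can overlap the other calls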;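 note: cells exposed to compound for four days before flow analysis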
Exocytosis inh – lytic granule exocytosis inhibition; TALL-104 LAMP-1 surface exposure, flow cytometry; cells stimulated with thapsigargin and PMA; inhibition, % at 10 µM; hit rate 0.66% among 360,000; AID 651702;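 active = inhibition above about 55%, limit read from the data; inconclusive = no clear call, values can overlap the other calls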
Granule exo CP1 – blocks lytic granule exocytosis | shares compounds with Exocytosis inh | TALL-104 cells, LAMP-1 externalization, flow cytometry; stimulated with PMA plus thapsigargin | inhibition, % at 10 µM | hit rate 11% among 1,500 | AID 651954; in the data active = inhibition above about 60%;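 note: 0% = stimulated vehicle wells and 100% = unstimulated wells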
The depositor's hits bear a star; i = inactive; ? = inconclusive; · = not tested or not shown; + = active, no number. In the library only some 1.8% were active in any assay of this set; here they are far more common.

SMILES	ABCB6 inh 2	Myeloid diff MLP	Exocytosis inh	Granule exo CP1
CN(C(=O)c1cccc(NC(=O)Cc2ccc(NC(=O)C3CCN(C(=O)C4CCC4)CC3)cc2)c1)C1CCC1	97.0	i	1.7	·
CC(C)c1cc(CNC(=O)C2CCC(=O)N(CCc3ccc(Cl)cc3)C2)on1 (stereo unspecified)	103.0	i	-1.1	·
COc1ccc(CCN2CCCC(CN(C)Cc3cc(Cl)c(O)c(OC)c3)C2)cc1 (stereo unspecified)	100.0	i	55.9*	-10.8
CCN1C=C(C(C)=O)C(=O)CC1	103.0	i	-0.6	·
CC(=O)c1c(C)n(-c2cccc(Cl)c2)c2ccc(O)cc12	86.0	i	80.7*	-1.7
O=C(c1cc(COc2c(F)cccc2F)on1)N1CCC(c2ccncc2)CC1	96.0	i	86.3*	-14.6
O=C(/C(=C(\[O-])c1ccccc1)[n+]1ccc2ccccc2c1)c1ccc(Cl)cc1	124.0	i	-1.4	·
O=c1c(Cc2ccc(Cl)cc2)c(O)ccn1Cc1ccncc1	101.0	i	-9.3	·
O=C(CCc1c[nH]c2ccccc12)NCC(=O)Nc1ccc(F)c(F)c1F	102.0	i	2.5	·
CCCCN(CCCNC(=O)CN1C(=O)COc2ccc(S(=O)(=O)N3CCC(C)CC3)cc21)Cc1ccccc1	99.0	i	60.2*	-3.5
O=C(CSC1=NC2(CCCCCC2)N=C1c1ccccc1)Nc1ccc2c(c1)OCCO2	103.0	i	-2.4	·
COc1ccc(C#Cc2ccc3c(c2)O[C@H](CN(C)S(=O)(=O)c2ccccc2F)[C@H](C)CN([C@H](C)CO)S3(=O)=O)cc1	96.0	i	4.2	·
CC1CC(=O)c2cnc(N3CCOCC3)nc2C1 (stereo unspecified)	98.0	i	100.3*	-4.1
Cn1c(COc2ccc([N+](=O)[O-])cc2)nnc1SCC(=O)NCC1CCCO1 (stereo unspecified)	100.0	i	-14.5	·
COc1ccc(C(=O)Nc2ccccc2N2CCCC2)cc1S(=O)(=O)N1CCOCC1	103.0	i	-0.3	·
COc1ccc2nc(C)cc(N3CCN(c4ccccc4)CC3)c2c1	93.0	i	64.6*	-2.3
CCOC(=O)Cn1c(=N)n(CCOc2cccc(C)c2)c2ccccc21	93.0	i	1.0	·
CCCCCCNC(=O)CC(c1ccccc1)c1cc(Br)ccc1O (stereo unspecified)	97.0	i	66.3*	30.4
C[C@@H]1CN([C@H](C)CO)S(=O)(=O)c2ccc(Br)cc2O[C@H]1CN(C)C(=O)Nc1ccccc1	101.0	i	-0.4	·
CCCc1c(C(=O)N/N=C/c2ccncc2)nnn1-c1nonc1N	91.0	i	-3.2	·
COc1ccccc1CNC(=O)C1CCN(c2ncnc3c2nc2n3CCCCC2)CC1	100.0	i	-3.0	·
Cc1[nH]n(-c2ccccc2)c(=S)c1C=Nc1cccc([N+](=O)[O-])c1	97.0	i	-4.2	·
COc1ccc2nc(C)cc(N/N=C/c3cccc(OC)c3O)c2c1	104.0	i	44.4	·
CCC(C)c1ccc(NC(=O)N2CCN(C(=O)C3CCCO3)CC2)cc1 (stereo unspecified)	105.0	i	-13.5	·
COc1cc2c(c(O)c1OC)-c1c(cc(OC)c(OC)c1OC)C[C@@H](C)[C@@H](C)C2	95.0	i	-5.3	·
SMILES	ABCB6 inh 2	Myeloid diff MLP	Exocytosis inh	Granule exo CP1
COc1ccc(CN2CCN(Cc3ccc4cc(F)ccc4n3)CC2CCO)c(C)c1C (stereo unspecified)	100.0	i	16.7	·
C(#CC12CC3CC(CC(C3)C1)C2)CN1CCOCC1	100.0	i	-6.3	·
COc1cccc(CNC(=O)C2CCN(S(=O)(=O)c3ccc(Br)s3)CC2)c1	96.0	i	62.9*	-13.8
O=C(Nc1cccnc1)c1cccc(S(=O)(=O)N2CCc3ccccc32)c1	102.0	i	-1.7	·
COc1ccc(-c2nc(N)nc(C)c2-c2ccc(Cl)cc2)c(O)c1	100.0	i	61.4*	-8.9
O=C(NCc1ccco1)/C(=C/c1ccc(C(F)(F)F)cc1)c1nc2ccccc2[nH]1	109.0	i	4.5	·
COc1cc(C(=O)NN2C(=O)NC3(CCC(C)CC3)C2=O)ccc1OC(F)F (stereo unspecified)	94.0	i	3.2	·
COC(=O)CCC(=O)NN1C(=O)c2ccccc2C1=O	95.0	i	6.5	·
C=C(C)COc1ccc(-c2[nH]ncc2-c2ccccc2)c(O)c1	107.0	i	85.1*	4.1
O=C(NC(=S)NC12CC3CC(CC(C3)C1)C2)c1ccc(F)cc1	97.0	i	1.3	·
CCOC(=O)c1c(NC(=O)c2ccn(CC)n2)sc2c1CCC2	103.0	i	79.6*	-3.3
Cc1cccc(NC(=O)c2nc[nH]c2C(=O)N2CCc3ccccc3C2)c1	96.0	i	29.0	·
Cc1cc(NCCCOC(C)C)n2c(nc3ccccc32)c1C#N	105.0	i	61.8*	-13.6
NC(=O)c1ccc(NC(=O)c2ccc3c(c2)CCN3S(=O)(=O)c2ccccc2)cc1	99.0	i	71.9*	-0.7
Cc1ccccc1Nc1nc(N)nc(COC(=O)c2ccc(S(=O)(=O)N(C)C)cc2)n1	98.0	i	63.0*	-13.0
Cc1ccc(NC(=O)CSc2nnc(C)n2CC2CCCO2)cc1 (stereo unspecified)	87.0	+	-0.8	·
Cc1ccc(C(=O)CN2C(=O)NC3(CCc4ccccc43)C2=O)s1 (stereo unspecified)	104.0	i	-5.6	·
CCOc1cccc(CN(CC)CC2CCCN(CCc3cccc(OC)c3)C2)c1O (stereo unspecified)	96.0	i	85.4*	-11.6
CCOc1cc(C)c(S(=O)(=O)NC2CC(C)(C)NC(C)(C)C2)cc1C	98.0	i	-2.1	·
O=C(Nc1ccccc1C(=O)N1CCCC1)c1ccc(Cl)c([N+](=O)[O-])c1	95.0	i	10.5	·
CC(=O)c1cnc(Nc2cccc(C)c2)s1	97.0	i	-1.6	·
CCCn1c(C(O)c2ccc(OC)cc2)nc2ccccc21 (stereo unspecified)	88.0	i	-2.9	·
CC(C)[C@H](NC(=O)c1ccccc1)C(=O)OCC(=O)N1CCc2ccccc2C1	97.0	i	68.3*	-4.5
CCN(Cc1ccc(O)cc1)CC1CCCN(CCc2cccc(F)c2)C1 (stereo unspecified)	102.0	i	67.2*	-12.6
CCOC(=O)c1nnc(-c2ccc(C)cc2)nc1Oc1ccccc1Cl	103.0	i	67.3*	8.1
SMILES	ABCB6 inh 2	Myeloid diff MLP	Exocytosis inh	Granule exo CP1
Cc1ccc(/C(=N/Nc2ncnc3ccccc23)C(=O)O)cc1	98.0	i	7.2	·
Cc1ccc(NC2=Nc3ccccc3CC2)cc1	99.0	·	4.4	·
CCN(CC1CCCN(CCc2cccc(OC)c2)C1)C(=O)c1ccoc1 (stereo unspecified)	96.0	i	2.3	·
COC(=O)c1ccc(C[n+]2ccccc2)cc1	105.0	i	-7.0	·
CCN(CC)CCCN(C(=O)c1ccc(Br)cc1)c1nc(-c2ccc(OC)cc2)cs1	103.0	i	62.7*	-8.9
CC1CC(=O)c2cnc(N)nc2C1 (stereo unspecified)	105.0	i	4.0	·
